The record followed here is ChEMBL document CHEMBL4513141, “CO-ADD screening of NIH (USA) - Clinical Collection” (2021).

Structures are written as SMILES. Results with a measured potency or affinity are listed apart.

The subject of the first experiment is Klebsiella pneumoniae. The settings on record: Concentration 20 uM; ASSAY_TEST Inhibition of Bacterial Growth; detection method Absorption (OD600); MEDIA CAMHB; plate type 384well; NBS; CORNING #3640; time 18 hr.
As usually defined, the Inhibition is the drop in the measured response relative to a control, in per cent. A low value points to little suppression. `CCOc1cc(N)c(Cl)cc1C(=O)NCC1CN(Cc2ccc(F)cc2)CCO1.O=C(O)CC(O)(CC(=O)O)C(=O)O` (stereo not drawn) [MOSAPRIDE CITRATE] showed an Inhibition of 16.24%.
Still for that read-out and setting: next, `CCCOc1ccc(C(=O)OCCN(CC)CC)cc1N.Cl` [PROPARACAINE HYDROCHLORIDE]: 1.6%.
`Cc1ccccc1C(OCCN(C)C)c1ccccc1.Cl` (stereo not drawn) [ORPHENADRINE HYDROCHLORIDE] showed an Inhibition of 11.73%.
Turning to `Cl.O.OC[C@H]1O[C@@H](n2cnc3c(N[C@H]4CCC[C@@H]4O)ncnc32)[C@@H](O)C1O` (stereo partly drawn), the Inhibition is 8.61%.
In turn, `COc1cc(N)c(Cl)cc1C(=O)N[C@@H]1CCN(CCCOc2ccc(F)cc2)C[C@@H]1OC.O` [(R,S)-CISAPRIDE MONOHYDRATE] came in with an Inhibition of 7.83%.
`Nc1nnc(-c2cccc(Cl)c2Cl)c(N)n1` [LAMOTRIGINE] gave an Inhibition of 6.26%.

In a further experiment the test system is Candida albicans. The settings on record: 20 µM.
Molecule `CCCNCC(O)COc1ccccc1C(=O)CCc1ccccc1` (stereo not drawn) [PROPAFENONE] displayed an Inhibition of 0.01%.
As for `CCc1nn(CCCN2CCN(c3cccc(Cl)c3)CC2)c(=O)n1CCOc1ccccc1.Cl` [NEFAZODONE HYDROCHLORIDE], the Inhibition turned out to be 2.01%.
`Cl.O.O=C(c1ccc(F)cc1)C1CCN(CCn2c(=S)[nH]c3ccccc3c2=O)CC1` yielded an Inhibition of 3.36%.
The molecule `CN(C)CCCN1c2ccccc2Sc2ccc(Cl)cc21.Cl` [CHLORPROMAZINE HYDROCHLORIDE] displayed an Inhibition of 0.59%.
For the molecule `O=C(CCCN1CC=C(n2c(=O)[nH]c3ccccc32)CC1)c1ccc(F)cc1` [DROPERIDOL], the Inhibition was found to be 4.22%.
`CCC(=O)OCC(=O)[C@@]1(OC(=O)CC)[C@@H](C)C[C@H]2[C@@H]3CCC4=CC(=O)C=C[C@]4(C)[C@@]3(Cl)[C@@H](O)C[C@@]21C` [BECLOMETHASONE DIPROPIONATE]: the Inhibition is 3.12%.
As to `Cl.O=C1[C@H]2CCCC[C@H]2C(=O)N1CCCCN1CCN(c2nsc3ccccc23)CC1`, the Inhibition turned out to be 2.33%.
With `CC(=O)S[C@@H]1CC2=CC(=O)CC[C@]2(C)[C@H]2CC[C@@]3(C)[C@@H](CC[C@@]34CCC(=O)O4)[C@H]12` [SPIRONOLACTONE], the Inhibition worked out at 1.56%.
Regarding `O=C(O[C@H]1[C@H](Oc2ccccc2COC(=O)C2(O)C=CCCC2=O)O[C@H](CO)[C@@H](O)[C@@H]1O)c1ccccc1` (stereo partly drawn) [TREMULACIN], the Inhibition was 3.13%.
Molecule `Cl.Nc1nc2ccc(OC(F)(F)F)cc2s1` registered an Inhibition of 2.98%.
Turning to `Cl.Clc1ccc2nsnc2c1NC1=NCCN1` [TIZANIDINE HYDROCHLORIDE], the Inhibition amounted to 3.84%.
With `Cl.Clc1ccccc1CN1CCc2sccc2C1` [TICLOPIDINE HYDROCHLORIDE], the Inhibition came out at 1.25%.
For the molecule `Cc1cccc(Nc2ccncc2S(=O)(=O)NC(=O)NC(C)C)c1` [TORSEMIDE], the Inhibition was found to be 2.49%.
`COc1ccc(-c2cc(=O)c3c(OC)c(OC)c(OC)c(OC)c3o2)cc1OC` [NOBILETIN] had an Inhibition of 7.12%.
`COCCOC(=O)C1=C(C)NC(C)=C(C(=O)OC(C)C)C1c1cccc([N+](=O)[O-])c1` (stereo not drawn) [NIMODIPINE] yielded an Inhibition of 5.34%.
`CCCN1CCCC[C@H]1C(=O)Nc1c(C)cccc1C.Cl` [ROPIVACAINE HYDROCHLORIDE] yielded an Inhibition of 3.24%.
On to `COC1=CC(=O)C[C@@H](C)[C@]12Oc1c(Cl)c(OC)cc(OC)c1C2=O` [GRISEOFULVIN], for which the Inhibition amounted to 3.42%.
The same measure, in the same setting: next, `CCOC(=O)N1CCC(=C2c3ccc(Cl)cc3CCc3cccnc32)CC1` [LORATADINE]: 2.41%; `CCC(C)(C)C(=O)O[C@H]1C[C@@H](C)C=C2C=C[C@H](C)[C@H](CC[C@@H]3C[C@@H](O)CC(=O)O3)[C@H]21` [SIMVASTATIN]: 14.8%; `CC(=O)CCCCn1c(=O)c2c(ncn2C)n(C)c1=O` [PENTOXIFYLLINE]: 2.65%.
The same measure, in the same setting: next, `CC(C)[C@H]1CC[C@H](C(=O)N[C@H](Cc2ccccc2)C(=O)O)CC1` [NATEGLINIDE]: 4.05%; `C#C[C@]1(O)CC[C@H]2[C@@H]3CCc4cc(O)ccc4[C@H]3CC[C@@]21C` [ETHINYL ESTRADIOL]: 2.87%; `CCC1(c2ccccc2)C(=O)NCNC1=O` [PRIMIDONE]: 2.22%.
For `Cc1ccc(N(CC2=NCCN2)c2cccc(O)c2)cc1` [PHENTOLAMINE], the Inhibition was determined as 2.06%.
Turning to `O=c1c(O[C@@H]2O[C@H](CO)[C@@H](O)[C@H](O)[C@H]2O)c(-c2ccc(O)c(O)c2)oc2cc(O)cc(O)c12` [ISOQUERCETIN], the Inhibition was 1.9%.
As for `C=C1/C(=C\C=C2/CCC[C@]3(C)[C@@H]([C@H](C)/C=C/[C@@H](O)C4CC4)CC[C@@H]23)C[C@@H](O)C[C@@H]1O` [CALCIPOTRIENE], the Inhibition was 0.06%.
Same read-out and setting: next, `Nc1ncnc2c1ncn2[C@@H]1O[C@H](CO)C[C@@H]1O.O`: 5.13%; `CC1CCN(CCCC(=O)c2ccc(F)cc2)CC1.Cl`: 2.99%; `CCN1CCC[C@H]1CNC(=O)c1cc(S(N)(=O)=O)ccc1OC` [LEVOSULPIRIDE]: 2.16%.
In the case of `CN1CCc2cc(Cl)c(O)cc2[C@@H](c2ccccc2)C1.Cl`, the Inhibition stood at 1.81%.
As to `CC(C)[N+](C)(CCOC(=O)C1c2ccccc2Oc2ccccc21)C(C)C.[Br-]` [PROPANTHELINE BROMIDE], the Inhibition turned out to be 2.52%.
`CCOc1cc(N)c(Cl)cc1C(=O)NCC1CN(Cc2ccc(F)cc2)CCO1.O=C(O)CC(O)(CC(=O)O)C(=O)O` (stereo not drawn) [MOSAPRIDE CITRATE] gave an Inhibition of 1.57%.
Still for that read-out and setting: next, `CCCOc1ccc(C(=O)OCCN(CC)CC)cc1N.Cl` [PROPARACAINE HYDROCHLORIDE]: 0.55%; `Cc1ccccc1C(OCCN(C)C)c1ccccc1.Cl` (stereo not drawn) [ORPHENADRINE HYDROCHLORIDE]: 1.54%.
The molecule `Cl.O.OC[C@H]1O[C@@H](n2cnc3c(N[C@H]4CCC[C@@H]4O)ncnc32)[C@@H](O)C1O` (stereo partly drawn) came in with an Inhibition of 3.02%.
On to `COc1cc(N)c(Cl)cc1C(=O)N[C@@H]1CCN(CCCOc2ccc(F)cc2)C[C@@H]1OC.O` [(R,S)-CISAPRIDE MONOHYDRATE], for which the Inhibition amounted to 1.98%.
Consider `Nc1nnc(-c2cccc(Cl)c2Cl)c(N)n1` [LAMOTRIGINE], for which the Inhibition amounted to 3.32%.
